In the test the test system is NCI-H1944. The experiment in a line: normalised cell viability (NPI; 0 = phenylarsine oxide control, 1 = DMSO control) (fraction of DMSO control); NCI-H1944 is a non-small cell lung cancer line; higher = more viable cells (less compound toxicity). The note with it: 6 days.
Where [1] appears, read: glucocorticoid arm: hydrocortisone 2.75 uM co-treatment, compound 1 µM.
Where [2] appears, read: glucocorticoid arm: hydrocortisone 2.75 uM co-treatment, compound 5 µM.
The mark [3] stands for this setting: glucocorticoid arm: hydrocortisone 2.75 uM pre-treated 2 days and continued, compound 1 µM.
[4] abbreviates: glucocorticoid arm: hydrocortisone 2.75 uM pre-treated 2 days and continued, compound 5 µM.
Where [5] appears, read: glucocorticoid arm: vehicle, compound 1 µM.
The mark [6] stands for this setting: glucocorticoid arm: vehicle, compound 5 µM.

± gives the standard deviation of the averaged measurements. Over roughly 1,900 compounds, “normalised cell viability (NPI; 0 = phenylarsine oxide control, 1 = DMSO control)” has its median near 1; the lowest 2% begin near 0.039. What follows is part of a selection rich in the lowest values, with near analogues and random picks from the rest.

Experimental findings from the supplement of paper PMC8285479 are described below.
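Further: CTB read-out in 384-well plates, triplicate wells, NPI normalised per plate against 1 µM phenylarsine oxide (0) and 0.1% DMSO (1) controls.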

As to `CC(NC(=O)C(O)c1cc(F)cc(F)c1)C(=O)NC1C(=O)N(C)c2ccccc2-c2ccccc21` (stereo not drawn), the normalised cell viability is 0.973 ± 0.013 under setting [1]; 0.995 ± 0.017 under setting [2]; 0.977 ± 0.015 under setting [3]; 1.007 ± 0.0058 under setting [4]; 0.9893 ± 0.0038 under setting [5]; 0.9993 ± 0.0011 under setting [6].

With `CO[C@H](C(=O)[C@@H](O)[C@@H](C)O)[C@@H]1Cc2cc3cc(O[C@H]4C[C@@H](O[C@H]5C[C@@H](O)[C@H](O)[C@@H](C)O5)[C@H](O)[C@@H](C)O4)c(C)c(O)c3c(O)c2C(=O)[C@H]1O[C@H]1C[C@@H](O[C@H]2C[C@@H](O[C@H]3C[C@](C)(O)[C@H](O)[C@@H](C)O3)[C@@H](O)[C@@H](C)O2)[C@H](O)[C@@H](C)O1` [Plicamycin], the normalised cell viability under setting [1] was determined as 0.0675 ± 0.0023; the normalised cell viability under setting [2] came out at 0.0276 ± 0.0011; the normalised cell viability under setting [3] is 0.102 ± 0.0097; the normalised cell viability under setting [4] came out at 0.0631 ± 0.0043; the normalised cell viability under setting [5] is 0.0202 ± 0.0011; the normalised cell viability under setting [6] came out at 0.011 ± 0.0021.

As for `CC1(C2CCCC2)Cc2cc(OCC(=O)O)c(Cl)c(Cl)c2C1=O` (stereo not drawn), the normalised cell viability under setting [1] is 0.983 ± 0.014; the normalised cell viability under setting [2] is 0.982 ± 0.037; the normalised cell viability under setting [3] worked out at 0.9883 ± 0.0072; the normalised cell viability under setting [4] came to 0.986 ± 0.084; the normalised cell viability under setting [5] is 0.998 ± 0.011; the normalised cell viability under setting [6] came out at 0.9853 ± 0.0067.

Take `Cc1ccc([N+](=O)[O-])cc1S(=O)(=O)N(C)/N=C/c1cnc2ccc(Br)cn12`: the normalised cell viability under setting [1] worked out at 0.025 ± 0.0023; the normalised cell viability under setting [2] turned out to be 0.0304 ± 0.0032; the normalised cell viability under setting [3] amounted to 0.0674 ± 0.0086; the normalised cell viability under setting [4] worked out at 0.0802 ± 0.022; the normalised cell viability under setting [5] amounted to 0.0104 ± 0.005; the normalised cell viability under setting [6] turned out to be 0.00623 ± 0.0011.

Take `Cc1ccc([N+](=O)[O-])cc1S(=O)(=O)N(C)C`: the normalised cell viability by setting is: under setting [1], 1 ± 0.018; under setting [2], 0.9945 ± 0.0095; under setting [3], 1 ± 0.011; under setting [4], 0.978 ± 0.028; under setting [5], 1.004 ± 0.0094; under setting [6], 1.007 ± 0.0052.

For `CCCCC/C=C\C[C@@H](O)/C=C/c1cccc(C[C@@H](O)CCCCO)n1`, the normalised cell viability by setting is: under setting [1], 1.005 ± 0.0081; under setting [2], 1.05 ± 0.04; under setting [3], 1.01 ± 0.015; under setting [4], 1.04 ± 0.011; under setting [5], 1.013 ± 0.0058; under setting [6], 1.027 ± 0.0058.

In the case of `OC[C@H]1O[C@@H](n2cnc3c(N[C@H]4CCC[C@@H]4O)ncnc32)[C@H](O)[C@@H]1O`, the normalised cell viability is, setting by setting: under setting [1], 1.017 ± 0.0058; under setting [2], 1.01 ± 0.027; under setting [3], 1.01 ± 0.01; under setting [4], 1.01; under setting [5], 0.993 ± 0.015; under setting [6], 0.9927 ± 0.0095.

`CC[n+]1c(/C=C/C=C2/N(C)c3ccccc3C2(C)C)sc2ccccc21`: the normalised cell viability came out at 0.467 ± 0.026 under setting [1]; 0.434 ± 0.017 under setting [2]; 0.901 ± 0.032 under setting [3]; 0.798 ± 0.02 under setting [4]; 0.237 ± 0.0069 under setting [5]; 0.112 ± 0.0067 under setting [6].

Take `NC(N)=N[C@@H](CCC(=O)O)C(=O)O` [alpha-Guanidinoglutaric acid]: the normalised cell viability by setting is: under setting [1], 1.01 ± 0.01; under setting [2], 0.983 ± 0.01; under setting [3], 1.006 ± 0.0063; under setting [4], 1.01 ± 0.021; under setting [5], 0.9917 ± 0.0038; under setting [6], 1.002 ± 0.0072.

Turning to `CCCCCCCCOc1ccccc1C(=O)Nc1ccc(C(=O)OCC[N+](C)(CC)CC)cc1` [Otilonium Bromide], the normalised cell viability stood at 1.03 ± 0.01 under setting [1]; 1.03 ± 0.026 under setting [2]; 1.01 ± 0.026 under setting [3]; 1.03 ± 0.025 under setting [4]; 1.007 ± 0.0058 under setting [5]; 1.003 ± 0.0058 under setting [6].

On to `CC[C@@H]1C(=O)N(C)c2cnc(Nc3ccc(C(=O)N[C@H]4CC[C@H](N5CCN(CC6CC6)CC5)CC4)cc3OC)nc2N1C(C)C` [BI6727 (Volasertib)], for which the normalised cell viability is, setting by setting: under setting [1], 0.346 ± 0.023; under setting [2], 0.201 ± 0.025; under setting [3], 0.58 ± 0.017; under setting [4], 0.213 ± 0.15; under setting [5], 0.0771 ± 0.019; under setting [6], 0.0219 ± 0.0034.

On to `COc1cc(C(=O)NC2CCN(C)CC2)ccc1Nc1ncc2c(n1)N(C1CCCC1)CC(F)(F)C(=O)N2C`, for which the normalised cell viability runs as follows: under setting [1], 0.354 ± 0.024; under setting [2], 0.359 ± 0.031; under setting [3], 0.73 ± 0.022; under setting [4], 0.7627 ± 0.007; under setting [5], 0.066 ± 0.0089; under setting [6], 0.0695 ± 0.004.

Turning to `CC[C@@H]1C(=O)N(C)c2cnc(Nc3ccc(C(=O)NC4CCN(C)CC4)cc3OC)nc2N1C1CCCC1`, the normalised cell viability is, setting by setting: under setting [1], 0.535 ± 0.026; under setting [2], 0.4 ± 0.057; under setting [3], 0.797 ± 0.042; under setting [4], 0.592 ± 0.083; under setting [5], 0.0889 ± 0.011; under setting [6], 0.0658 ± 0.0046.
